The record followed here is PubChem BioAssay AID1460 (National Center for Advancing Translational Sciences (NCATS), 2008).

The campaign covered roughly 270,000 compounds. About 5,800 (2.1%) were called active. Where a call stands in place of a potency, no number is given. Inconclusive results (about 16%) are left out. The sample holds actives, similar compounds and a random draw of the others, so the mix is not that of the screen. The call rests on the fitted dose curve; in most records, active means well fitted inhibition curve with a large enough effect; inconclusive means small, poorly fitted or top-dose-only effect; inactive means flat fitted curve, though single readings scatter.
Potency means the concentration at half of the fitted maximal effect.

Microtubule-associated protein tau (Homo sapiens), sequence (P10636 561-689 P618L limits assumed): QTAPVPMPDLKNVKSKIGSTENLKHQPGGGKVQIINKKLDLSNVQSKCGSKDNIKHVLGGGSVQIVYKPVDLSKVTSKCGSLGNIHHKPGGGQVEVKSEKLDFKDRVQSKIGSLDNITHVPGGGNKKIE

This experiment deals with Microtubule-associated protein tau (Homo sapiens) (UniProt P10636). In words: qHTS for Inhibitors of Tau Fibril Formation, Thioflavin T Binding. Further: nearly all actives have a fitted effect of over 55% in size. The settings on record: recombinant tau K18 P301L (four-repeat tau fragment), heparin-induced fibrillization, ThT fluorescence; series mostly up to 57.4 µM. From the text:
NIH Molecular Libraries Probe Production Network [MLPCN]
NIH Chemical Genomics Center [NCGC]
Assay Provider: Carlo Ballatore, University of Pennsylvania
The microtubule-associated protein tau is an abundant protein in the axons of neurons that stabilizes microtubules. With its ability to modulate microtubule dynamics, tau contributes directly or indirectly, to key structural and regulatory cellular functions. Particularly important is the influence tau exerts on axonal transport, which allows signaling molecules, trophic factors and other essential cellular constituents to travel along the axons. Under pathological conditions, tau becomes sequestered into insoluble aggregates called neurofibrillary tangles. This phenomenon is believed to have pathological consequences by promoting axonal transport deficits that ultimately lead to synaptic dysfunction and neuronal loss. To identify inhibitors of tau aggregation, a heparin-induced tau fibril formation assay was used that employed a recombinantly expressed fragment of tau, K18 (Q242-E372), bearing a P301L mutation (Gustke et al. 1994; Hong et al. 1998). This assay monitors tau fibrillization by Thioflavin T (ThT) fluorescence.
Gustke, N., B. Trinczek, et al. (1994). "Domains of tau protein and interactions with microtubules." Biochemistry 33(32): 9511-22.
Hong, M., V. Zhukareva, et al. (1998).
Li, W. and V. M. Lee (2006).
von Bergen, M., S. Barghorn, et al. (2001). "Mutations of tau protein in frontotemporal dementia promote aggregation of paired helical filaments by enhancing local beta-structure." J Biol Chem 276(51): 48165-74.
NCGC Assay Protocol Summary:
For screening, 2 uL/well human K18 P301L (15 uM unlabeled and 0.24 uM Alexa 594-labeled tau, final concentrations) in reagent buffer (100 mM sodium acetate pH 7) was dispensed into black solid 1536-well plates (Grenier) using a solenoid-based dispenser. Following transfer of 23 nL compound or DMSO vehicle by a pin tool, 2 uL/well heparin (20 uM final concentration) in reagent buffer was added and the plate centrifuged 15 s at 1000 RPM. Plates were incubated 6 hr at 37 C and then 1 uL/well ThT (30 uM final concentration) was added. After a 1 hr ambient incubation, the plates were read by an Envision (Perkin Elmer) to monitor ThT fluorescence (450/8 nm excitation and 510/23 nm emission).
Keywords: NIH Roadmap, MLPCN, MLI, MLSMR, NCGC, qHTS, tau, tauopathies, Alzheimer's disease, fibril, neurodegeneration, aggregation
(In general: qHTS replaces the single test concentration by a dilution series.)
Regarding `Cc1nc2c(-c3ccccc3)c(C)nn2c(C)c1CCC(=O)NCCc1ccccc1`, the Potency result was “inactive”.

For the compound `Cc1ccc2nc(SCc3nnc(-c4ccccc4[N+](=O)[O-])o3)c(C#N)cc2c1`, the Potency entry is “inactive”.

`CC1CCN(S(=O)(=O)c2ccc3c(ccn3CCC(=O)NCc3ccc(N(C)C)cc3)c2)CC1`: the Potency entry is “inactive”.

On to `COc1cc(/C=N/NC(=O)Nc2ccccc2)ccc1OCCOc1ccccc1C`, for which the Potency result was “inactive”.

In the case of `COc1ccc2oc(=O)c(C(=O)O)cc2c1`, the Potency entry was “inactive”.

Regarding `CCCc1nn2c(=O)cc(COC(=O)c3ccc(NC(=O)COc4ccc(F)cc4)cc3)nc2s1`, the Potency result is “inactive”.

As to `COc1ccc(OC)c(-c2noc(N3CCN(c4cc(Cl)ccc4C)CC3)n2)c1`, the Potency result is “inactive”.

`Cc1ccc(-c2nc(Cn3c(=O)cc(-c4ccccc4)c4c(C)nn(C)c43)c(C)o2)cc1`: the Potency entry was “inactive”.

On to `Cc1ccc(NC(=S)NCCN2CCOCC2)cc1`, for which the Potency entry is “inactive”.

Regarding `COc1ccccc1CNC(=O)c1ccc(-n2c(C)cc3c2CCCC3)cc1`, the Potency result is “inactive”.

Take `CCOc1ccc(C(c2c(C)[nH][nH]c2=O)c2c(C)[nH][nH]c2=O)cc1OCC`: the Potency result is “inactive”.

Consider `CC(=O)N1c2ccc(S(=O)(=O)N3CCCCCC3)cc2CC1C(=O)NCc1ccccc1C` (stereo unspecified), for which the Potency entry was “inactive”.

`O=C(Nc1ccccc1)/C(=C/c1ccc([N+](=O)[O-])cc1)NC(=O)c1ccccc1`: the Potency result is “inactive”.

On to `COc1cccc(CNC(=O)C(=O)NCC(c2cccs2)S(=O)(=O)c2ccccc2)c1` (stereo unspecified), for which the Potency result was “inactive”.

`COc1ccc(/C=C(/CC(=O)Nc2ccc(C)cc2)c2nc3ccccc3s2)cc1`: the Potency result was “inactive”.

As for `O=C(NC(Cc1c[nH]c2ccccc12)C(=O)N/N=C/c1ccc(Br)cc1)c1cccs1` (stereo unspecified), the Potency result was “inactive”.

As to `CCCCOc1ccc(CN2C(=O)C(=O)c3cc(Br)cc(C)c32)cc1OC`, the Potency was 28.2 µM (active).

In the case of `CCN(CC)C(=O)CSc1nc2cc3c(cc2c(=O)n1CCCC(=O)NCc1ccc2c(c1)OCO2)OCO3`, the Potency entry is “inactive”.

For the compound `Cc1ccc(NC(=O)Cc2ccc(NC(=O)N3CCCCc4ccccc43)cc2)cc1`, the Potency entry is “inactive”.

With `COc1ccc(Cc2nc3ccc(C(=O)NCc4ccccc4Cl)cc3o2)cc1`, the Potency result is “inactive”.

As for `CC/C(O)=N\S(=O)(=O)c1ccc(N=NN(C)C)cc1`, the Potency result was “inactive”.

With `Oc1ccc(-c2csc(Nc3cccnc3)n2)cc1`, the Potency is 15.8 µM (active).

In the case of `Cc1ccc(CNC(=O)CCc2c(C)nn(-c3ccc(N4CCCC4)nn3)c2C)cc1`, the Potency result is “inactive”.

On to `Nc1c(-c2cccc(Cl)c2)cnn1-c1cccc([N+](=O)[O-])c1`, for which the Potency was 12.6 µM (active).

For `O=C(Cn1ncn2nc(-c3cccs3)cc2c1=O)NCc1cccc(Br)c1`, the Potency result is “inactive”.

Turning to `O=C1C(Cl)=C(N2CCOCC2)C(=O)N1c1ccccc1`, the Potency is 12.6 µM (active).

Turning to `COc1ccc(OC)c(-c2nc(C(N)=O)c3c(n2)n(-c2ccc4c(c2)OCO4)c(=O)n3C)c1`, the Potency entry was “inactive”.

Take `COC(=O)c1ccc(NC(=O)c2cc(Cl)ccc2OC)cc1`: the Potency entry is “inactive”.

`O=c1cc(CSc2ncn[nH]2)[nH]c2ccc(F)cc12`: the Potency result was “inactive”.

With `Cc1cc(C(=O)COC(=O)CCCN2C(=O)c3ccccc3C2=O)c(C)n1C`, the Potency result was “inactive”.

Regarding `Cc1ccc(NC(=O)Cn2nnc3sc4c(c3c2=O)CCC(C)C4)cc1` (stereo unspecified), the Potency result was “inactive”.

On to `CCCN(CCC)C(=O)C1CCCN(c2ncnc3c2nc2n3CCCCC2)C1` (stereo unspecified), for which the Potency result was “inactive”.

As to `Fc1ccc(CSc2nc(NCc3ccccc3)c3ccccc3n2)cc1`, the Potency result is “inactive”.

On to `CC(C)CCN(C(=O)Nc1ccc(Cl)c(Cl)c1)C(C)c1cccs1` (stereo unspecified), for which the Potency entry was “inactive”.

As to `O=C(NC1CC(=O)N(c2ccc(F)cc2)C1)c1ccc(S(=O)(=O)N2CCCC2)cc1` (stereo unspecified), the Potency entry was “inactive”.

Consider `CCOc1ccc(NC(=O)c2cn(C3CCCCC3)c(=O)c3c2c2ccccc2n3C)cc1`, for which the Potency result was “inactive”.

Turning to `Cc1nnc(SCc2cc(=O)c3cc(F)ccc3[nH]2)n1C`, the Potency entry was “inactive”.

With `CCOC(=O)c1ccc(CN(Cc2ccccc2)S(=O)(=O)c2ccc(Cl)cc2)cc1`, the Potency entry is “inactive”.

In the case of `Cc1c2cnn(-c3ccccc3)c(=O)c2c(C)n1C(C)C(=O)Nc1ccc(Br)cc1F` (stereo unspecified), the Potency entry is “inactive”.

For the compound `COC(=O)c1ccc(NC(=O)c2cc(S(=O)(=O)N3CCC(C)CC3)cn2C)cc1`, the Potency entry was “inactive”.

As to `O=C(CSc1oc(-c2ccco2)nc1S(=O)(=O)c1ccccc1)c1ccc(Cl)cc1`, the Potency result was “inactive”.

Regarding `O=C(c1cccnc1)N(c1cc2sc(=O)oc2c2ccccc12)S(=O)(=O)c1ccccc1`, the Potency was 11.2 µM (active).

`O=C(CCc1cn(Cc2ccc(F)cc2)c2ccccc12)NC1CCCCC1`: the Potency result is “inactive”.

As to `Cc1ccc(N(CC(=O)NCc2ccc(Cl)cc2)S(=O)(=O)N(C)C)cc1`, the Potency entry is “inactive”.

Regarding `CCC(=O)N1c2ccccc2CC1C(=O)N1CCN(c2ccccc2F)CC1` (stereo unspecified), the Potency entry is “inactive”.

Take `O=C1Nc2ccc(Br)cc2/C1=N/N=C/C1=C(N2CCOCC2)C(=C\c2ccccc2)/CC1`: the Potency was 4.47 µM (active).

`CCOC(=O)c1c(NC(C)=O)c2c3c(sc2n1Cc1c(C)cc(C)cc1C)CCCC3`: the Potency entry is “inactive”.

As for `Cc1ccc(S(=O)(=O)c2ccc(Oc3ccccc3)cc2)cc1`, the Potency result is “inactive”.

In the case of `COc1ccccc1N1CCN(c2ccc(=O)n(CC(=O)NCc3ccc(OC(C)C)cc3)n2)CC1`, the Potency result is “inactive”.

For the compound `COc1ccc(C2C(=O)N(C3CCCCCC3)CC(=O)N2CCc2ccc(Cl)cc2)cc1OC` (stereo unspecified), the Potency result is “inactive”.

For `CCN(CC)c1ccc(/C=N/NC(=O)c2cnccn2)c(O)c1`, the Potency is 5.62 µM (active).

On to `Cc1cccc(-c2nc(SCC(=O)Nc3cc(C)on3)c3c(=O)n(C)c(=O)n(C)c3n2)c1`, for which the Potency result is “inactive”.

For the compound `Cc1c(C(=O)N/N=C/c2ccccc2)[nH]c2c([N+](=O)[O-])cccc12`, the Potency entry was “inactive”.

Turning to `COc1ccc(NC(=O)CSc2nccn2C2CCCC2)cc1OC`, the Potency entry is “inactive”.

Take `COc1ccc(-c2nc3ccc(C(=O)NCc4ccc(C)cc4)cc3nc2-c2ccc(OC)cc2)cc1`: the Potency entry is “inactive”.

For the compound `CN(Cc1ccccc1)S(=O)(=O)c1ccc(F)c(C(=O)Nc2cccc(Cl)c2Cl)c1`, the Potency entry is “inactive”.

Consider `Cc1nn(-c2ccc(F)cc2)c(-n2cccc2)c1C(=O)N1CCN(c2ccccc2)CC1`, for which the Potency result is “inactive”.

`COc1ccc(-c2csc(NC(=O)c3ccc(N4C(=O)CCC4=O)cc3)n2)cc1OC`: the Potency result was “inactive”.

On to `O=C(COc1ccccc1)OCc1cc(=O)n2nc(-c3cccs3)sc2n1`, for which the Potency result was “inactive”.

On to `COc1ccc(C(=O)Nc2onc3c2CCCC3)cc1`, for which the Potency entry was “inactive”.

For `CCSc1ncnc2c(C#N)c3n(c12)CCCCC3`, the Potency entry was “inactive”.

As to `C=CS(=O)c1sc(Cl)c(N2CCOCC2)c1[N+](=O)[O-]` (stereo unspecified), the Potency was 8.91 µM (active).

As to `COc1ccccc1CNC(=O)Cn1nc(C)c2nn(-c3ccc(Cl)cc3)c(C)c2c1=O`, the Potency entry is “inactive”.

With `COc1ccccc1C1=Nc2cccc3cccc(c23)N1`, the Potency was 11.2 µM (active).

Regarding `NC1=NC(c2cc(F)cc(F)c2)n2c(nc3ccccc32)N1` (stereo unspecified), the Potency entry was “inactive”.

Regarding `CCOC(=O)c1ccc(-c2ccc(/C=C(\C#N)C(=O)Nc3ccc(OCC)cc3)o2)cc1`, the Potency was 1.41 µM (active).
